From PubChem BioAssay AID2685 (National Center for Advancing Translational Sciences (NCATS), 2010)
Hit rate of the full screen: of about 320,000 compounds, about 2,100 (0.66%) were called active. Not shown: some 53% with an inconclusive outcome. Calls come from the whole dose curve; as a rule, active = well fitted inhibition curve with a large enough effect in the signal ratio, with a control signal flat (not every such curve was filed as active); inconclusive = small, poorly fitted or top-dose-only effect, or effect the other way, or a change in a side signal; inactive = flat fitted curve, though single readings scatter; the % refers to the signal ratio. The full list was thinned out, with actives kept by preference.
Potency is the fitted concentration of half-maximal effect.

Test: qHTS Assay for Lipid Storage Modulators in Drosophila S3 Cells;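 for cell number change: cells counted by Cell Tracker Red CMTPX staining in the red channel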; for lipid storage change, negative = inhibition: % is set by controls: 0 for no effect and ±100 for the full control effect
Settings: BODIPY lipid droplet fluorescence, 18-24 h, cells fed with added oleic acid; cell number change: measured here: cell count max response; series mostly up to 46.1 µM; lipid storage change, negative = inhibition: at the top concentration
Procedure, shortened: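 Laser-scanning cytometry quantifies lipid droplet accumulation (500–530 nm total intensity; droplet/cell object ratio) in oleic acid-fed (400 uM added) Drosophila S3 cells treated with a concentration series. 20 uM Triacsin C defined 100% inhibition.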
For `C[C@H](NC(=O)[C@H]1N2C(=O)c3ccccc3C2SC1(C)C)C(=O)N1CCC[C@H]1C(=O)O` (some centres not stated), the “lipid storage change, negative = inhibition” value was 26.5% (inactive). In the case of `O=C(O)CSc1cccc2cccnc12`, the cell number change is reported as 8.53% and the lipid storage change, negative = inhibition is reported as 8.73% [at 9.22 µM] (inactive). In the case of `CCCN1CCN(C(=O)c2noc3c2COc2ccc(C)cc2-3)CC1`, the “lipid storage change, negative = inhibition” value is reported as -30.8% (inactive) and the cell number change is reported as -19.6%. In the case of `CC(C)(CO)NC12CC3CC(CC(C3)C1)C2`, the Potency is reported as 0.058 µM (active) and the cell number change is reported as -20.6%. With `Cc1ccc(C)c(OCCC(=O)OCC(=O)Nc2cccc(S(=O)(=O)N3CCCC3)c2)c1` the “lipid storage change, negative = inhibition” value was -3.7% (inactive) and the cell number change was 13%. For `CC(=O)c1cccc(NC(=O)c2ccc(OC3CSC3)cc2)c1`, the “lipid storage change, negative = inhibition” value was -2.44% (inactive) and the cell number change was 14.6%. With `CCc1nc(SCC(=O)NCc2ccccc2)c2c(=O)n(C)c(=O)n(C)c2n1` the “lipid storage change, negative = inhibition” value was 25.2% (inactive). For `CCOC(=O)c1ccccc1NC(=S)N1CCC(C)CC1`, the “lipid storage change, negative = inhibition” value was 29.6% (inactive) and the cell number change was -4.08%. In the case of `O=C(CSc1nc2ccc([N+](=O)[O-])cc2[nH]1)NC1CCCC1`, the “lipid storage change, negative = inhibition” value is reported as 4.94% (inactive) and the cell number change is reported as 16%. For `O=C(COC(=O)Cn1cnc2ccccc21)NCCc1ccc(Cl)cc1`, the Potency was 8.2 µM (active) and the cell number change was 22.6%. With `O=C1/C(=C\c2cccnc2)CCc2ccccc21` the “lipid storage change, negative = inhibition” value was 5.43% (inactive) and the cell number change was -16.3%. With `O=C(CS(=O)CC(=O)N(CC(=O)NC1CCCC1)c1ccc2c(c1)OCCO2)Nc1ccc(F)cc1` (configuration not stated) the “lipid storage change, negative = inhibition” value was -7.01% (inactive) and the cell number change was 11.4%. With `O=C(O)CCCc1ccc2ccc3cccc4ccc1c2c34` the “lipid storage change, negative = inhibition” value was 7.63% (inactive) and the cell number change was 11.3%. For `COc1cc(N)c(Br)cc1C(=O)O`, the “lipid storage change, negative = inhibition” value was 9.6% (inactive). In the case of `CCCC(=O)Nc1cccc(Oc2ccc3c(c2)C(=O)NC3=O)c1`, the Potency is reported as 1.46 µM (active) and the cell number change is reported as -28.1%. For `COC(=O)c1ccc(S(=O)(=O)N2CCCN(Cc3cccc(Br)c3F)CC2)n1C`, the “lipid storage change, negative = inhibition” value was 25.4% (inactive). In the case of `CN(C)S(=O)(=O)c1ccc(NC=C(C#N)C#N)cc1`, the “lipid storage change, negative = inhibition” value is reported as -23.2% (inactive) and the cell number change is reported as -16.2%. With `CCOc1cc(/C=C2\SC(=N)N(c3nonc3N)C2=O)ccc1OCC(N)=O` the “outcome” value was “inactive” and the cell number change was 1.49%. For `Cn1c(=O)n(C)c2cc(NC(=O)c3ccc(F)cc3)ccc21`, the “outcome” value was “inactive” and the cell number change was -7.46%. With `O=C1Nc2ccccc2N(O)N1c1cc(-c2ccccc2Cl)no1` the “outcome” value was “inactive”. For `O=C(Oc1ccccc1)c1ccccc1OS(=O)(=O)c1ccccc1`, the Potency was 0.517 µM (active). With `CCN(C(=O)COC(=O)/C=C/c1ccc(O)c(OC)c1)C1CCS(=O)(=O)C1` (configuration not stated) the Potency was 13 µM (active) and the cell number change was -23.9%. For `Cn1cncc1C#Cc1ccc2cc(C3(O)CCCCC3)oc(=O)c2c1`, the “lipid storage change, negative = inhibition” value was 11.5% (inactive) and the cell number change was -13.7%. In the case of `Cc1ccc(-n2c(C)cc(C(=O)COC(=O)c3ccc[nH]c3=O)c2C)cc1C`, the “lipid storage change, negative = inhibition” value is reported as 1.49% (inactive) and the cell number change is reported as -2.22%. In the case of `COc1ccccc1N1CCN(C(=O)/C=C/c2cccc([N+](=O)[O-])c2)CC1`, the “outcome” value is reported as “inactive” and the cell number change is reported as 9.07%. With `CCOC(=O)c1sc(NC(=O)c2cccs2)nc1C` the “outcome” value was “inactive” and the cell number change was 7.32%. For `O=C(CNC(=O)c1cccs1)NCC(=O)OCc1ccc(F)cc1`, the “lipid storage change, negative = inhibition” value was -4.32% (inactive) and the cell number change was -6.51%. In the case of `Cc1ccc(-c2nn(C)c(=O)c3ccccc23)cc1CNC(=O)/C=C/c1ccccc1`, the “outcome” value is reported as “inactive” and the cell number change is reported as -24.2%. For `COc1cc(NC(=O)c2cc3ccccc3o2)ccc1NC(=O)c1ccco1`, the Potency was 0.58 µM (active) and the cell number change was 2.99%. In the case of `O=C(NCCN1CCOCC1)c1cccn2c(=O)c3c4c(sc3nc12)CCCC4`, the “outcome” value is reported as “inactive” and the cell number change is reported as -12.5%. In the case of `C=CCN(C(=O)c1csnn1)C(C(=O)NC1CCCC1)c1ccccc1F` (configuration not stated), the “outcome” value is reported as “inactive” and the cell number change is reported as -7.62%. In the case of `COc1ccc(NS(=O)(=O)c2cccc(C(=O)N3CCN(Cc4cc(OC)ccc4OC)CC3)c2)cc1`, the “lipid storage change, negative = inhibition” value is reported as -13.2% (inactive) and the cell number change is reported as 1.47%. For `CC(C)CCNC(=O)CN(Cc1ccc2c(c1)OCO2)C(=O)CCC(=O)Nc1ccccn1`, the “lipid storage change, negative = inhibition” value was 11.2% (inactive) and the cell number change was 2.93%. With `Cc1nc(C)c(C(=O)NCc2ccccc2Cl)o1` the Potency was 8.2 µM (active) and the cell number change was -27.9%. With `COCCCNC(=O)c1cc(OC)c(OC)c(OC)c1` the Potency was 16.4 µM (active) and the cell number change was -1.92%. For `Cc1cc(C)c2nc(N(CCCN(C)C)C(=O)C3=COCCO3)sc2c1`, the “lipid storage change, negative = inhibition” value was -22.2% (inactive) and the cell number change was -20%. With `O=c1ccc2c([nH]1)CCCCCCCCCC2` the “lipid storage change, negative = inhibition” value was 2.42% (inactive) and the cell number change was 10%. With `CC(=O)c1nn(-c2cccc(Br)c2)cc1C(=O)c1ccc2ccccc2c1` the Potency was 5.17 µM (active) and the cell number change was -7.14%. In the case of `C=Cc1ccc(COC(=O)c2cn(CC)c3nc(C)ccc3c2=O)cc1`, the “outcome” value is reported as “inactive”. For `C=CCn1c(SCC(=O)O)nnc1-c1ccc(C(C)(C)C)cc1`, the “outcome” value was “inactive” and the cell number change was 5.05%. For `CC(=O)c1cccc(NS(=O)(=O)c2ccc(N/C=C/C(=O)c3ccc(F)cc3)cc2)c1`, the “outcome” value was “inactive” and the cell number change was -28.4%. In the case of `Oc1ccc(-c2nc(-c3ccc(O)c(O)c3)cs2)cc1`, the Potency is reported as 0.0116 µM (active) and the cell number change is reported as -11.8%. For `CCOC(=O)c1sc(=NC(=O)c2ccc(OC)c(OC)c2)n(C)c1C`, the “lipid storage change, negative = inhibition” value was 9.28% (inactive) and the cell number change was 0.273%. With `CC(C)=CCCC(C)CN(C)CCc1ccccn1` (configuration not stated) the Potency was 18.4 µM (active) and the cell number change was -0.762%. With `O=c1ccn(Cc2ccccc2)c2ccccc12` the “lipid storage change, negative = inhibition” value was -28% (inactive) and the cell number change was -20.5%. In the case of `C=CCN1C(=O)C(C(C)CC)NC1=S` (configuration not stated), the Potency is reported as 7.31 µM (active) and the cell number change is reported as -18.2%. In the case of `COc1ccccc1NC(=O)NNC(=O)C(C)Oc1ccc2ccccc2c1` (configuration not stated), the “lipid storage change, negative = inhibition” value is reported as 6.71% (inactive) and the cell number change is reported as 7.76%.
